Conditions in all cases: 25 µM; exposure: 24-48 hpf
Experiment [1] deals with Danio rerio Tg(wt1b:EGFP) embryo, pronephros. The experiment is described as follows: glomerular separation, fold change vs DMSO control; higher = glomeruli further apart (abnormal). The procedure, abridged: (§1)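 Dechorionated Tg(wt1b:EGFP) zebrafish embryos were kept from 24 to 48 hpf at 28.5°C in HEPES-buffered E3 containing 0.003% PTU, 0.5% DMSO and 25 μM compound. The pronephroi were then imaged from the dorsal side in agarose-filled 96-well plates at 470 nm with 10 z-slices, and 16 reference points were placed by hand on maximum projections in Fiji so that a macro could calculate distances and angles. Values lying more than 2 SD from the mean of a feature were discarded. Every feature is given as a fold change against the mean of DMSO-treated embryos from the same day.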

For experiment [2] the test system is unchanged. The experiment is described as follows: glomerular width (mean of left and right), fold change vs DMSO control; higher = wider glomerulus. The essentials: as §1
Experiment [3] has the same test system. The experiment is described as follows: fraction of imaged embryos annotated as normal kidney; higher = less nephrotoxic; extreme values may be limits of the assay. The procedure, abridged: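 The value given is the share of embryos in each treatment scored as having a normal kidney. To obtain it, dechorionated Tg(wt1b:EGFP) zebrafish embryos were treated from 24 to 48 hpf at 28.5°C with 25 μM compound in 0.5% DMSO, in 5 mM HEPES-buffered E3 with 0.003% PTU. Pronephroi were imaged by widefield fluorescence (470 nm, 10 z-slices), and every embryo was annotated by hand from maximum projections.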

Experiment [4] shares this test system. The experiment is described as follows: pronephric angle neck segment to proximal convoluted tubule (mean of left and right), fold change vs DMSO control; higher = larger pronephric angle. The essentials:
as §1

The structures appear in SMILES notation. Counter-ions that a name gives are not always drawn. ± gives the standard deviation or the standard deviation of the averaged measurements.

The values that follow come from the supplement of paper PMC7366291.

With `C#C[C@]1(O)CC[C@H]2[C@@H]3CCc4cc(O)ccc4[C@H]3CC[C@@]21C` [Ethinylestradiol], the glomerular separation in experiment [1] was 1.64 ± 0.76. This compound also returned a glomerular width in experiment [2] of 0.823 ± 0.015. In addition, the “fraction of imaged embryos annotated as normal kidney” value (“fraction of imaged embryos annotated” for short) in experiment [3] was found to be 0.667. For the same compound, in experiment [4], the “pronephric angle neck segment” value was 1.3 ± 0.015.

The compound `O=C(CCCCCCC(=O)Nc1ccccc1)NO` [Vorinostat] returned a glomerular separation in experiment [1] of 1.25 ± 0.51. The compound also had a glomerular width in experiment [2] of 0.947 ± 0.056. Also, the “fraction of imaged embryos annotated” value in experiment [3] came out at 0.667. For the same compound, in experiment [4], the “pronephric angle neck segment” value was 1 ± 0.053.

`c1ccc(CNc2ncnc3nc[nH]c23)cc1` [Aminopurine, 6-benzyl] yielded a glomerular separation in experiment [1] of 1.17 ± 0.43. The compound further gave a glomerular width in experiment [2] of 1.01 ± 0.042. Moreover, in experiment [3], the “fraction of imaged embryos annotated” value is 0.667. Moreover, the “pronephric angle neck segment” value in experiment [4] was determined as 1.02 ± 0.019.

On to `CC(C)(C)NCC(O)c1ccc(O)c(CO)c1` (centres undefined) [Salbutamol], for which the glomerular separation in experiment [1] was found to be 1.15 ± 0.52. In addition, in experiment [2], the glomerular width was 1.05 ± 0.013. Also, the “fraction of imaged embryos annotated” value in experiment [3] was 0.833. In addition, the “pronephric angle neck segment” value in experiment [4] was determined as 1.04 ± 0.041.

For `COc1cc(C(=O)N2CCOCC2)cc(OC)c1OC` [Trimetozine], the glomerular separation in experiment [1] was found to be 1.03 ± 0.47. For the same compound, in experiment [2], the glomerular width was 0.984 ± 0.065. Further, the “fraction of imaged embryos annotated” value in experiment [3] is 0.917. In experiment [4], the “pronephric angle neck segment” value worked out at 1.01 ± 0.06.

In experiment [1], `CCCCC[C@H](O)/C=C/[C@H]1[C@H](O)CC(=O)[C@@H]1CCCCCCC(=O)O` [Alprostadil] registered a glomerular separation of 1.21 ± 0.52. In experiment [2], this compound displayed a glomerular width of 0.867 ± 0.036. The “fraction of imaged embryos annotated” value in experiment [3] is 0.75. In addition, in experiment [4], the “pronephric angle neck segment” value worked out at 1.09 ± 0.047.

`CN1[C@@H]2CC[C@H]1C[C@@H](OC(=O)C(O)c1ccccc1)C2` (mixture of isomers) [Homatropine hydrobromide (R,S)] gave a glomerular separation in experiment [1] of 0.957 ± 0.29. This compound showed a glomerular width in experiment [2] of 1.06 ± 0.015. Also, the “fraction of imaged embryos annotated” value in experiment [3] was found to be 0.75. Further, the “pronephric angle neck segment” value in experiment [4] came to 0.9643 ± 0.0018.

Regarding `C1N2CN3CN1CN(C2)C3` [Methenamine], the glomerular separation in experiment [1] was determined as 0.642 ± 0.2. For the same compound, the glomerular width in experiment [2] turned out to be 0.975 ± 0.051. The “fraction of imaged embryos annotated” value in experiment [3] came to 0.917. Further, in experiment [4], the “pronephric angle neck segment” value came to 0.994 ± 0.029.

In experiment [1], `O=C1c2c(O)cccc2Cc2cccc(O)c21` [Anthralin] showed a glomerular separation of 0.949 ± 0.28. In addition, the glomerular width in experiment [2] was found to be 0.986 ± 0.02. In experiment [3], the “fraction of imaged embryos annotated” value came out at 0.909. Besides, in experiment [4], the “pronephric angle neck segment” value is 1.06 ± 0.014.

Compound `CCC1NC(=O)c2cc(S(N)(=O)=O)c(Cl)cc2N1` (centres undefined) [Quinethazone] had a glomerular separation in experiment [1] of 0.951 ± 0.37. In experiment [2], the glomerular width is 1.05 ± 0.063. In experiment [3], the “fraction of imaged embryos annotated” value amounted to 0.909. Further, the “pronephric angle neck segment” value in experiment [4] was 1.04 ± 0.027.

Take `O=C1c2ccccc2C(=O)C1c1ccccc1` [Phenindione]: in experiment [1], the glomerular separation was found to be 1.02 ± 0.37. In addition, the glomerular width in experiment [2] stood at 1.07 ± 0.052. The “fraction of imaged embryos annotated” value in experiment [3] was 0.75. The “pronephric angle neck segment” value in experiment [4] was 0.919 ± 0.013.
